Measurements published in PubChem BioAssay.

test: small-molecule binders of probe aNOTCH3, primary screen, biochemical, small-molecule microarray, 635/667 nm fluorescence (AID 1120); conditions: higher = more signal;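 further: probe is a biotin-tagged antibody raised against NOTCH3 rather than NOTCH3 protein; score merges spot fluorescence near 667 nm with spot signal to noise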

Question: With `COCC#Cc1ccc([C@@H]2N[C@H](C(=O)O)CC[C@H]2C)cc1` as the compound, how does the composite z-score read?
Answer: -0.0605

Question: For `C#CCCCON=C1[C@H]2CCn3c(=O)n([C@@H](CC)c4ccccc4)c(=O)n3[C@H]2[C@H](O)[C@@H]2O[C@H]12`, which composite z-score is on record?
Answer: -0.0918

Question: For `O=C1CCCC=C1C(O)C1CCCCC1` (stereo unspecified), which composite z-score is on record?
Answer: -0.0325

Question: With `C[C@@H](c1ccccc1)N1C(=O)[C@H]2[C@H]3[C@H](O)[C@H](O)CC(=NOC[C@@H](O)COCc4ccco4)[C@H]3CC[C@H]2C1=O` as the compound, how does the composite z-score read?
Answer: 0.106

Question: Which composite z-score does the source give for `CCOC(=O)[C@H](CC(C)C)NC(=O)CCC1CC(OC(=O)NCCc2ccc(F)cc2)CC2(CCCC(COC(=O)NCc3cccc4ccccc34)O2)O1` (stereo partly specified) here?
Answer: -0.235

Question: Which composite z-score does the source give for `COC(=O)[C@H](C)NC(=O)CCC1CC(OC(=O)NCCc2ccc(F)cc2)CC2(CCCC(COC(=O)NCCc3ccccc3OC)O2)O1` (stereo partly specified) here?
Answer: -0.0288

Question: For `CCOC(=O)CCN1C(=O)[C@H]2[C@H]3[C@H](O)[C@H](O)CC(=NOCC(C)C)[C@@H]3CC[C@H]2C1=O`, which composite z-score is on record?
Answer: -0.0693

Question: Which composite z-score does the source give for `CC[C@@H](c1ccccc1)n1c(=O)n2n(c1=O)[C@H]1[C@H](O)[C@@H]3O[C@@H]3C(=NOCc3ccccc3)[C@H]1CC2` here?
Answer: 0.0306

Question: With `COc1ccc(O[C@H]2C=C[C@@H](c3ccccc3)O[C@@H]2CON=C(C)CCN2CCCc3nc(C)c(C)cc32)cc1` as the compound, how does the composite z-score read?
Answer: 0.0225

Question: With `COC(OC)[C@@H](C)[C@H](OC)[C@@H](C)[C@H](OC)c1ccccc1` as the compound, how does the composite z-score read?
Answer: -0.0647

Question: For `CC(CCN1CCc2nc(-c3ccccc3)c(-c3ccccc3)cc2C1)=NO[C@@H](C)c1cc(-c2c(C)cc(C)cc2C)no1`, which composite z-score is on record?
Answer: -0.0918

Question: Which composite z-score does the source give for `CO[C@H]1COC(=O)CCC[C@H](C)[C@H](OC)COC(=O)CC=C[C@@H]1C` here?
Answer: -0.189

Question: Which composite z-score does the source give for `COC(=O)[C@H](CCSC)NC(=O)CC=C[C@@H](C)CO` here?
Answer: -0.0651

Question: For `C[C@H]1CC[C@@H](C(=O)O)N[C@@H]1c1cccc(N2CCCC2=O)c1`, which composite z-score is on record?
Answer: -0.173

Question: With `C#CCCCON=C1C[C@@H](O)[C@@H](O)[C@@H]2[C@@H]3C(=O)N([C@@H](C)c4ccccc4)C(=O)[C@@H]3CC[C@@H]12` as the compound, how does the composite z-score read?
Answer: 0.114

Question: For `COC(=O)[C@H](C)NC(=O)CCC1CC(OC(=O)NCc2ccc3c(c2)OCO3)CC2(CCCC(COC(=O)NCc3ccccc3)O2)O1` (stereo partly specified), which composite z-score is on record?
Answer: -0.0072

Question: Which composite z-score does the source give for `CCOC(=O)CCN1C(=O)[C@H]2[C@H]3[C@H](O)[C@H](O)CC(=NNC(=O)OCC)[C@H]3CC[C@H]2C1=O` here?
Answer: 0.0927

Question: For `CC(C)(C)N1C(=O)[C@H]2[C@@H]3C(=CC[C@H]2C1=O)C(=O)[C@H]1O[C@H]1[C@H]3O`, which composite z-score is on record?
Answer: -0.0976

Question: With `O=C1[C@H]2[C@H]3[C@H](O)[C@H](O)CC(=NO[C@@H]4O[C@H](CO)[C@@H](O)[C@H](O)[C@H]4O)[C@@H]3CC[C@H]2C(=O)N1C1CCCCC1` as the compound, how does the composite z-score read?
Answer: 0.0876

Question: For `COc1ccc(COC(=O)NN=C2C[C@@H](O)[C@@H](O)[C@@H]3[C@@H]4C(=O)N([C@@H](C)c5ccccc5)C(=O)[C@@H]4CC[C@@H]23)cc1`, which composite z-score is on record?
Answer: -0.0697

Question: With `COc1ccc(COC(=O)NN=C2C[C@@H](O)[C@@H](O)[C@@H]3[C@@H]4C(=O)N(Cc5ccccc5)C(=O)[C@@H]4CC[C@@H]23)cc1` as the compound, how does the composite z-score read?
Answer: -0.0362

Question: With `CC(C)[C@@H](OCc1ccccc1)[C@H](C)C=NO[C@@H](C)c1cn([C@H](CO)Cc2ccccc2)nn1` as the compound, how does the composite z-score read?
Answer: 0.209

Question: For `CCOC(=O)[C@H](Cc1ccccc1)NC(=O)CCC1CC(OC(=O)NCc2ccc3c(c2)OCO3)CC2(CCCC(COC(=O)NCCOc3ccccc3)O2)O1` (stereo partly specified), which composite z-score is on record?
Answer: 0.0636

Question: Which composite z-score does the source give for `COC(=O)[C@H](C)NC(=O)CCC1CC(OC(=O)NCc2ccc3c(c2)OCO3)CC2(CCCC(COC(=O)NCCCN3CCCC3=O)O2)O1` (stereo partly specified) here?
Answer: 0.186

Question: Which composite z-score does the source give for `O=C(NN=C1C[C@@H](O)[C@@H](O)[C@@H]2[C@@H]3C(=O)N(Cc4ccc5c(c4)OCO5)C(=O)[C@@H]3CC[C@@H]12)OCc1ccccc1` here?
Answer: -0.0377

Question: For `CCN1C(=O)[C@H]2[C@H]3[C@H](O)[C@H](O)CC(=NOCC[C@@H]4C=C[C@H](OC(C)=O)[C@@H](COC(C)=O)O4)[C@@H]3CC[C@H]2C1=O`, which composite z-score is on record?
Answer: -0.149

Question: With `COC(=O)[C@H](C)NC(=O)CCC1CC(OC(=O)NCc2ccc3c(c2)OCO3)CC2(CCCC(COC(=O)NCCC(C)C)O2)O1` (stereo partly specified) as the compound, how does the composite z-score read?
Answer: 0.0488

Question: For `CO[C@H]1COC(=O)CC=C[C@H](C)[C@H](OC)COC(=O)[C@@H](C)NC(=O)CC=C[C@@H]1C`, which composite z-score is on record?
Answer: -0.0319

Question: Which composite z-score does the source give for `O=C1C=C[C@@H](O)[C@@H]2[C@@H]3C(=O)N(Cc4ccccc4)C(=O)[C@@H]3CC[C@@H]12` here?
Answer: 0.21

Question: For `CCOC(=O)[C@H](Cc1ccccc1)NC(=O)CCC1CC(OC(=O)NCc2ccc3c(c2)OCO3)CC2(CCCC(COC(=O)NCCc3ccc(Cl)cc3)O2)O1` (stereo partly specified), which composite z-score is on record?
Answer: 0.0591

Question: Which composite z-score does the source give for `COc1ccc(-c2cnnc(CCCn3ccnc3-c3ccccc3)n2)cc1` here?
Answer: 0.291

Question: Which composite z-score does the source give for `CCOC(=O)NN=C1C[C@@H](O)[C@@H](O)[C@@H]2[C@@H]3C(=O)N(c4ccc(F)cc4F)C(=O)[C@@H]3CC[C@H]12` here?
Answer: -0.0879

Question: For `C#CCCCON=C1C[C@@H](O)[C@@H](O)[C@@H]2[C@@H]3C(=O)N(CC)C(=O)[C@@H]3CC[C@H]12`, which composite z-score is on record?
Answer: -0.118

Question: For `C[C@H]1CC[C@@H](C(=O)O)N[C@@H]1c1ccc(C#Cc2ccccc2)cc1`, which composite z-score is on record?
Answer: 0.0876

Question: With `COC(=O)[C@H](C)NC(=O)CCC1CC(OC(=O)NCc2cccc3ccccc23)CC2(CCCC(COC(=O)NCc3ccccc3)O2)O1` (stereo partly specified) as the compound, how does the composite z-score read?
Answer: 0.062

Question: With `CC(=O)OC[C@H]1O[C@H](CC=NOC[C@@H](O)[C@H]2O[C@@H]3OC(C)(C)O[C@@H]3[C@H]2O)C=C[C@@H]1OC(C)=O` as the compound, how does the composite z-score read?
Answer: 0.116
